From PubChem
Jurkat NFkB inh – lowers PMA/ionomycin-induced NF-kB signal in Jurkat cells; PMA/ionomycin-induced NF-kB luciferase reporter, luminescence; inhibition, % at 4 µM; 330,000 compounds, 0.53% hits; AID 435003; in the data active = inhibition above about 50%
esBAF inh – blocks esBAF chromatin remodeling in mouse ES cells. Bmi1-luciferase knock-in reporter, 24 h; 100% = twice the neutral-well signal. reporter increase, % at 12.5 µM. 350,000 compounds, 2% hits; in the data active = activation above about 40%;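 note: a rise in the Bmi1 reporter signal indicates esBAF inhibition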
SMARCA2 act – activators of SMARCA2 function; MG213 cells, MMTV-luciferase reporter, dexamethasone, overnight; activation, % at 9.1 µM; 370,000 compounds, 1% hits; AID 652017; in the data active = activation above about 7.8%
697 NFkB inh – inhibitors of the PMA/ionomycin-induced NF-kB reporter in 697 B cells; AID 435022; 330,000 compounds, 0.33% hits; 697 B-cell NF-kB luciferase reporter, 16 h; inhibition, % at 4 µM; in the data active = inhibition above about 35%
Gli-Sufu antag – Gli-Sufu pathway antagonism | Sufu-KO-LIGHT fibroblasts, Gli luciferase reporter luminescence | 340,000 compounds, 0.74% hits | AID 588413 | inhibition, % at 5 µM;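 active = inhibition above about 55%, limit read from the data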
697 NFkB conf – lowers PMA/ionomycin-induced NF-kB signal in 697 B cells; shares compounds with 697 NFkB inh; 697 B-cell NF-kB luciferase, 16 h; inhibition, % at 4 µM; 2,000 compounds, 35% hits; AID 449746; in the data active = inhibition mostly above about 28%, no sharp cut-off; inactive = mostly below about 22%
Gli antag conf – confirmation of Gli-SUFU pathway antagonists; shares compounds with Gli-Sufu antag; Sufu-KO-LIGHT cells, Gli luciferase reporter, luminescence; inhibition, % at 5 µM; 2,500 compounds, 40% hits; AID 602428;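 active = mean inhibition at 5 µM reaching about 45%, limit read from the data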
Gli cytotox – cytotoxic in Gli-SUFU antagonist counter-screen | AID 651994 | 2,500 compounds, 32% hits | Sufu-KO-LIGHT cells cytotoxicity, ATP luminescence | cytotoxicity, % at 5 µM | shares compounds with Gli-Sufu antag;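 active = mean cytotoxicity at 5 µM above about 25%, limit read from the data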;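 note: cells exposed to compound overnight for roughly 16 to 18 hours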
Wnt3a cs – counter-screen for Gli-SUFU antagonists: Wnt3a reporter inhibition; Wnt-LIGHT cells, Wnt3a-driven luciferase reporter, luminescence; 2,500 compounds, 20% hits; shares compounds with Gli-Sufu antag; inhibition, % at 6.25 µM;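 active = mean inhibition above about 25%, limit read from the data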
SMARCA2 conf – SMARCA2 activation, confirmation screen; shares compounds with SMARCA2 act; MG213 cells, MMTV-luciferase with dexamethasone, luminescence, overnight; MG213 cells expressing E1A, Rb sequestered; DMSO wells 0%, reference activator 100%; activation, % at 9.1 µM; 3,500 compounds, 30% hits; AID 652260;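 active = activation above its plate's cutoff, the mean activation of tested wells plus 3 SD, cut at about 7.9% in these data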
VP16 Luc act – activates GAL4-VP16 luciferase, flagging SMARCA2 activator hits; shares compounds with SMARCA2 act; 3,500 compounds, 41% hits; AID 686939; activation, % at 9.1 µM; HEK293 GAL4-VP16 pG5luc reporter, luciferase luminescence; scaled: DMSO wells 0%, SAHA wells 100%;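 active = activation above the solvent-only control well mean plus 3 SD, averaged across control plates, cut at about 5.2% in these data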
Large screens that a line does not name were inactive (follow-up assays come after a bar, where shown). An excerpt weighted towards active compounds, which were near 3.3% of everything screened.

CCC(/C=C1\Sc2ccc(OC)cc2N1CC)=C\c1sc2ccc(OC)cc2[n+]1CCCS(=O)(=O)[O-]	Gli-Sufu antag 70 (no result: esBAF inh) | Gli antag conf 82 | Gli cytotox 40 | Wnt3a cs inactive
COC(=O)CCCNC(=O)c1ccc2oc(CCCc3ccccc3)nc2c1	none
CCOC(=O)N1CCN(C(=O)Cn2ccc3c(OC)cccc3c2=O)CC1	none | Gli antag conf inactive | Gli cytotox inactive | Wnt3a cs inactive
Cc1cc(=O)oc2cc(OCCc3ccccc3)ccc12	esBAF inh 67, SMARCA2 act 8.6 | 697 NFkB conf inactive | SMARCA2 conf 8.7 | VP16 Luc act 21
COCCn1c(C)cc(C2=NNC(=Nc3ccccc3)SC2)c1C	none | Gli antag conf inactive | Gli cytotox 40 | Wnt3a cs inactive
COc1ccc(CCNC(=S)NC(=O)c2cc(OC)c(OC)c(OC)c2)cc1OC	none (no result: esBAF inh) | Gli antag conf inactive | Gli cytotox inactive | Wnt3a cs inactive
CC(C)NC(=O)Nc1cccc2c1O[C@H](CN(C)S(=O)(=O)c1cccs1)[C@H](C)CN([C@H](C)CO)C2=O	none (no result: Jurkat NFkB inh, SMARCA2 act, 697 NFkB inh, Gli-Sufu antag)
COc1ccc(-c2ccc3n(c2=O)C[C@H]2[C@H](CO)[C@@H](C(=O)NCC4CC4)[C@@H]3N2S(C)(=O)=O)cc1	none (no result: Jurkat NFkB inh, SMARCA2 act, 697 NFkB inh, Gli-Sufu antag)
N/C(=N\OC(=O)c1cc(Cl)ccc1Cl)c1ccccn1	none (no result: esBAF inh)
Cc1c(Cl)cccc1NC(=O)CCN1CCC(C(N)=O)CC1	Gli-Sufu antag 57 | Gli antag conf inactive | Gli cytotox inactive | Wnt3a cs inactive
Cc1cccc(NC(=O)[C@H](Cc2c[nH]c3ccccc23)NC(=O)[C@@H]2Cc3ccccc3CN2)c1	none | 697 NFkB conf inactive
Cc1cc(C)c(C(=O)NC2CCCc3c2cnn3-c2cccc(C)c2C)o1 (stereo not given)	none | 697 NFkB conf inactive
O=c1c(-c2ccc(F)cc2)coc2cc(O)ccc12	SMARCA2 act 12 | 697 NFkB conf inactive | SMARCA2 conf inactive | VP16 Luc act 11
C[C@@H]1CCCCO[C@H](CN(C)Cc2ccc(C(F)(F)F)cc2)[C@H](C)CN([C@H](C)CO)C(=O)c2cc(NC(=O)c3ccncc3)ccc2O1	none (no result: Jurkat NFkB inh, SMARCA2 act, 697 NFkB inh, Gli-Sufu antag)
CC(=O)N1CCOc2ccc(S(=O)(=O)NC(C)c3ccccc3)cc21 (stereo not given)	Gli-Sufu antag 61 | Gli antag conf inactive | Gli cytotox inactive | Wnt3a cs inactive
O=C(C[C@@H]1C=C[C@H](NS(=O)(=O)c2ccccc2)[C@H](CO)O1)NCc1ccncn1	none (no result: Jurkat NFkB inh, SMARCA2 act, 697 NFkB inh, Gli-Sufu antag)
CC(C)Sc1nc(-c2ccccc2)cc(=O)[nH]1	Gli-Sufu antag 69 | Gli antag conf inactive | Gli cytotox inactive | Wnt3a cs inactive
N/C(=N\OC(=O)c1ccc(Cl)cc1Cl)c1ccc(Cl)cc1	none | 697 NFkB conf inactive
CC1CCc2nc(NC(=O)c3ccco3)sc2C1 (stereo not given)	none (no result: esBAF inh) | 697 NFkB conf inactive
O=C(O)c1nn(CCOc2c(Cl)cccc2Cl)c(=O)c2ccccc12	none | 697 NFkB conf inactive
COc1ccc(S(=O)(=O)N(C)C[C@@H]2Oc3ccc(NC(=O)Cn4cnnn4)cc3C(=O)N([C@H](C)CO)C[C@@H]2C)cc1	none (no result: Jurkat NFkB inh, SMARCA2 act, 697 NFkB inh, Gli-Sufu antag)
CCCC(=O)Nc1cc(C)c(NC(=O)c2ccccn2)cn1	Gli-Sufu antag 59 | Gli antag conf inactive | Gli cytotox inactive | Wnt3a cs inactive
CCOc1ncccc1C(=O)NCc1ccccc1F	none (no result: esBAF inh)
CC(/C=C/c1ccccc1)=N\NC(=S)NC(C)C	none
O=C(C[C@H]1CC[C@H]2[C@@H](COC[C@H](O)CN2CCC(F)(F)F)O1)NCC1CC1	none (no result: Jurkat NFkB inh, SMARCA2 act, 697 NFkB inh, Gli-Sufu antag)
Oc1ccc(-c2nc3ccc4ccccc4c3c3c2CCC3)cc1O	Gli-Sufu antag 56 (no result: esBAF inh) | Gli antag conf inactive | Gli cytotox inactive | Wnt3a cs inactive
Cc1cc(C(=O)CN2CCC(C)CC2)c(C)n1-c1ccccc1F	Gli-Sufu antag 70 (no result: esBAF inh) | Gli antag conf 76 | Gli cytotox 34 | Wnt3a cs 83
COc1ccc(OC)c(NC(=O)COC(=O)c2ccc(-n3cnnn3)cc2)c1	Gli-Sufu antag 69 | Gli antag conf inactive | Gli cytotox inactive | Wnt3a cs inactive
Cc1cccc(/C(N)=N/OC(=O)c2ccc3c(c2)OCO3)c1	none (no result: esBAF inh) | 697 NFkB conf inactive
CCOc1c(CNCCN2CCOCC2)cccc1OC	none | Gli antag conf inactive | Gli cytotox inactive | Wnt3a cs inactive
CCOc1ccc(OCc2ccc(C(=O)NN=Cc3ccc[nH]3)cc2)cc1	Gli-Sufu antag 80 | Gli antag conf 80 | Gli cytotox inactive | Wnt3a cs inactive
CC(C)(C)NC(=O)C(=O)NNC(=O)c1cccc(F)c1	Gli-Sufu antag 84 (no result: esBAF inh) | Gli antag conf inactive | Gli cytotox inactive | Wnt3a cs inactive
C[C@@H]1CN([C@@H](C)CO)C(=O)c2cc(/C=C/c3ccccc3)cnc2O[C@@H]1CN(C)C(=O)Nc1ccc(C(F)(F)F)cc1	none (no result: Jurkat NFkB inh, SMARCA2 act, 697 NFkB inh, Gli-Sufu antag)
c1csc(CCNc2ncnc3sc4c(c23)CCC4)c1	Gli-Sufu antag 55.6 | Gli antag conf 59.6 | Gli cytotox 29.6 | Wnt3a cs inactive
N/C(=N\OC(=O)COc1ccc(Br)cc1Cl)c1ccccn1	none (no result: esBAF inh) | 697 NFkB conf inactive
Cc1c(CCC(=O)N2CCC(C(=O)NCCCCCC(=O)O)CC2)c(=O)oc2cc3oc4c(c3cc12)CCCC4	none
Cc1nc2ccccc2cc1OCc1ccc(Cl)cc1	none | Gli antag conf 50 | Gli cytotox 37 | Wnt3a cs inactive
CC1(C)Cc2ccccc2C2=C(C(=O)N3CCCCCC3)C(=O)C(=O)N21	Gli-Sufu antag 72.5 (no result: esBAF inh) | Gli antag conf inactive | Gli cytotox inactive | Wnt3a cs inactive
CCOC(=O)c1c(C)nc(C)c(C(=O)OCC)c1-c1ccccc1	none (no result: esBAF inh, SMARCA2 act)
